Screens from PubChem.
Sampled rows, rich in hits. Any-hit rate of the full collection: about 21%.
Shiga toxin inh = A qHTS for Small Molecule Inhibitors of Shiga Toxin | Vero cells, Shiga toxin protein synthesis inhibition reporter | inhibition, % at 38.7 µM | 290,000 tested, 9.2% active; in the data active = inhibition mostly above about 28%, no sharp cut-off; inactive = mostly below about 43%; note: 0% is about no effect
CHX counter = Cycloheximide Counterscreen for Small Molecule Inhibitors of Shiga Toxin. cell reporter, cycloheximide protein synthesis inhibition counterscreen. max response, %. 300,000 tested, 12% active. AID 2314, 2010; in the data active = max response mostly above about 13%, no sharp cut-off; inactive = mostly below about 14%; note: read at 38.3 µM for the half of the compounds with a filed dose; 0% is about no effect
Pf growth 96h = Primary qHTS for delayed death inhibitors of the malarial parasite plastid, 96 hour incubation. P. falciparum luciferase reporter growth, 96 h. Potency, µM (top dose mostly 28.7 µM), for the others: at the top dose activity change, negative = inhibition, hits mostly inhibitors. 320,000 tested, 6.9% active; note: potency is the fitted concentration of half-maximal effect; % is set by controls: 0 for no effect and ±100 for the full control effect
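Compounds incubated with erythrocytes infected by luciferase-expressing P. falciparum (2% hematocrit, 0.05% parasitemia final) for 96 hours, 37 C in 5% CO2. Growth inhibition scored as decreased luciferase luminescence.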
Pf growth 48h = Primary qHTS for delayed death inhibitors of the malarial parasite plastid, 48 hour incubation; P. falciparum luciferase growth in erythrocytes, 48 h; Potency, µM (top dose mostly 28.7 µM), inactives show at the top dose activity change, negative = inhibition, hits mostly inhibitors; 310,000 tested, 5.9% active; note: potency is the fitted concentration of half-maximal effect; % is set by controls: 0 for no effect and ±100 for the full control effect
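Read-out is firefly luciferase luminescence from an integrated reporter in P. falciparum, so falling signal marks reduced parasite growth. Infected erythrocytes were at 2% hematocrit and 0.1% parasitemia (final) in Albumax-supplemented RPMI 1640.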
* marks the source's active call; other numbers are inactive results. Unless noted, calls come from the whole dose curve; as a rule, active = well fitted inhibition curve with a large enough effect; inconclusive = small, poorly fitted or top-dose-only effect, or another doubt; inactive = no such curve, though single readings can be large or run the other way.

Results for CC1CCCC(NC(=O)CN(C)CC(=O)Nc2ccc(F)cc2)C1C (stereo not drawn) ?
Pf growth 96h: 35%; Pf growth 48h: -15%

How did CC1CCCC(NC(=O)COC(=O)c2ccccc2[N+](=O)[O-])C1C (stereo not drawn) do in these assays?
Shiga toxin inh: 83*; CHX counter: 30*; Pf growth 96h: 22%; Pf growth 48h: 6%

How did Cc1ccc(C(=O)Cn2nnc3ccccc32)cc1[N+](=O)[O-] do in these assays?
Shiga toxin inh: 94*; CHX counter: 28*; Pf growth 96h: 295%; Pf growth 48h: 95%

How did O=C(COc1ccc(S(=O)(=O)N2CCOCC2)cc1)NCCN1CCOCC1 do in these assays?
Shiga toxin inh: -15; CHX counter: -12; Pf growth 96h: 243%; Pf growth 48h: 0%

Results for O=C(Nc1ccncc1)c1ccc(Cl)c(S(=O)(=O)N2CCc3ccccc32)c1 ?
Pf growth 96h: 3.7µM*; Pf growth 48h: 3.3µM*

What do the screens show for `O=C(CSc1nc2cc(Cl)ccc2o1)NCCc1ccccc1`?
Shiga toxin inh: -24; CHX counter: -2; Pf growth 96h: -15%; Pf growth 48h: -6%

Results for CCN(CC)c1ccc(/C=N/N2CCOCC2)c(O)c1 ?
Shiga toxin inh: 70*; CHX counter: 65*; Pf growth 96h: 259%; Pf growth 48h: 164%

What do the screens show for `COc1ccc(C2CC(c3cccs3)=NN2C(=O)CSC2=NCCS2)cc1` (stereo not drawn)?
Shiga toxin inh: 20; CHX counter: 23; Pf growth 96h: inconclusive; Pf growth 48h: inconclusive

What do the screens show for `CCC(Sc1nc2c(c(=O)n1CC)SC(C)C2)C(=O)OC` (stereo not drawn)?
Shiga toxin inh: -11; CHX counter: 1; Pf growth 96h: 0.37µM*; Pf growth 48h: inconclusive

What do the screens show for `COc1ccc(NC(=O)CSc2nnc(C)n2N)cc1S(=O)(=O)N1CCCCC1`?
Pf growth 96h: 10%; Pf growth 48h: -10%

Results for COc1ccccc1NC(=O)C1CCCN(c2cnccn2)C1 (stereo not drawn) ?
Shiga toxin inh: 36; CHX counter: -1; Pf growth 96h: 42%; Pf growth 48h: 5%

How did CCOC(=O)C1CCN(C(=O)c2cc3c(OC)c(OC)c(OC)cc3[nH]2)CC1 do in these assays?
Shiga toxin inh: -8; CHX counter: -4; Pf growth 96h: inconclusive; Pf growth 48h: -17%

How did Cc1oc(-c2ccc3c(c2)OCCO3)cc1C(=O)NC(CCC(=O)O)C(=O)O (stereo not drawn) do in these assays?
Shiga toxin inh: 59; CHX counter: 27*; Pf growth 96h: 46%; Pf growth 48h: 39%

How did COc1cccc(NC(=O)c2sc(Cl)nc2C)c1 do in these assays?
CHX counter: 13*; Pf growth 96h: -17%; Pf growth 48h: -17%

Results for CCOc1ccc(NC(=O)c2cn(-c3ccc(OCC)cc3)c(=O)c3cc(OC)c(OC)cc23)cc1 ?
Shiga toxin inh: 1; CHX counter: 2; Pf growth 96h: 3.3µM*; Pf growth 48h: inconclusive

Results for COc1cccc(NC(=O)c2ccc(-n3cccn3)nc2)c1 ?
Shiga toxin inh: 26*; CHX counter: 40*; Pf growth 96h: inconclusive; Pf growth 48h: 79%

What do the screens show for `Cc1ccc(C2C3=C(CCCC3=O)OC3=C2C(=O)CCC3)cc1`?
Shiga toxin inh: 13; CHX counter: -3; Pf growth 96h: 37%; Pf growth 48h: 1%

What do the screens show for `CCCCN(C/C=C/c1ccccc1OC)Cc1ccccc1`?
Shiga toxin inh: 24; CHX counter: 5; Pf growth 96h: 8.3µM*; Pf growth 48h: inconclusive

How did O=C(c1coc2ccc(O)cc12)C1CC1 do in these assays?
Shiga toxin inh: 58*; CHX counter: 25*; Pf growth 96h: 8.3µM*; Pf growth 48h: 40%

How did O=C1CCCC(=O)C1=C1SCCCS1 do in these assays?
Shiga toxin inh: -11; CHX counter: -3; Pf growth 96h: -9%; Pf growth 48h: 3%

What do the screens show for `O=C(Nc1cc(-c2ccccc2)[nH]n1)c1ccc(Cl)cc1`?
Shiga toxin inh: 88*; CHX counter: 51*; Pf growth 96h: -18%; Pf growth 48h: -9%

How did O=C(Nc1ccc(F)cc1)C(=O)c1c(O)[nH]c2ccc([N+](=O)[O-])cc12 do in these assays?
Shiga toxin inh: 26; CHX counter: 19*; Pf growth 96h: 27%; Pf growth 48h: 12%

What do the screens show for `COCCn1c(SCc2ccc(F)cc2)nc2c1c(=O)[nH]c(=O)n2C`?
Shiga toxin inh: -10; CHX counter: -2; Pf growth 96h: 13µM*; Pf growth 48h: -13%

How did COc1cccc(NC(=S)N2CCN(C)CC2)c1 do in these assays?
Shiga toxin inh: 51; CHX counter: 1; Pf growth 96h: 18%; Pf growth 48h: inconclusive

How did Cc1ccc(OCCNC(=O)c2ccccc2N)cc1 do in these assays?
Shiga toxin inh: 27*; CHX counter: 13*; Pf growth 96h: 6%; Pf growth 48h: 22%

What do the screens show for `Cc1nnc(N)s1`?
Shiga toxin inh: -15; CHX counter: -2; Pf growth 96h: 18%; Pf growth 48h: 13%

What do the screens show for `COc1cc(N=c2ssnc2Cl)cc(OC)c1`?
Shiga toxin inh: 14; CHX counter: -1; Pf growth 96h: -1%; Pf growth 48h: 16%

How did O=c1c(C(c2ccc(F)cc2)c2c(O)nc3n(c2=O)CCS3)c(O)nc2n1CCS2 do in these assays?
Shiga toxin inh: 11; CHX counter: 1; Pf growth 96h: 17%; Pf growth 48h: 18%

What do the screens show for `CCOC(=O)c1cc(-c2ccc(/C=C3/C(=O)N(c4ccc(C(=O)O)cc4)N=C3C)o2)ccc1Cl`?
Shiga toxin inh: 21; CHX counter: 18; Pf growth 96h: inconclusive; Pf growth 48h: 23%

How did COCCCNC(=O)CSc1nc2cc3c(cc2c(=O)n1CCCC(=O)NCc1ccc(OC)cc1)OCO3 do in these assays?
Shiga toxin inh: 17; CHX counter: 0; Pf growth 96h: 10µM*; Pf growth 48h: -16%

How did C[C@H]1CN=C(Nc2ccccc2)N1CC1CCCCC1 do in these assays?
Shiga toxin inh: -7; CHX counter: -1; Pf growth 96h: 1%; Pf growth 48h: 7%

Results for CCN(CC)c1ccc(N=Cc2c(O)n(-c3ccc(Cl)cc3)c(=O)[nH]c2=O)cc1 ?
Shiga toxin inh: -4; CHX counter: -2; Pf growth 96h: inconclusive; Pf growth 48h: -12%

Results for COc1ccc(C2CC(c3c(-c4ccccc4)c4cc(Cl)ccc4[nH]c3=O)=NN2S(C)(=O)=O)cc1OC (stereo not drawn) ?
Shiga toxin inh: -5; CHX counter: -1; Pf growth 96h: inconclusive; Pf growth 48h: 10µM*

How did Cc1ccccc1-c1nnn(CC(=O)NCc2ccc3c(c2)OCO3)n1 do in these assays?
Shiga toxin inh: -19; CHX counter: -3; Pf growth 96h: 24%; Pf growth 48h: 1%

Results for Cn1c(-c2ccncc2)nc2ccccc21 ?
CHX counter: 1; Pf growth 96h: inconclusive; Pf growth 48h: 2%
